# Data published in PubChem BioAssay AID1259421 (Broad Institute, 2018).
# Values joined by “and” are separate entries in the source; they are usually repeats but may differ in a detail not shown here. Identical values can stand only once. The campaign covered roughly 6,400 compounds. About 610 (9.5%) were called active. No stated cut-off is given here; in the data, active means activity change below about -70%; inconclusive means no clear call, values can overlap the other calls; inactive means above that. What follows is part of a selection rich in actives, with near analogues and random picks from the rest. The source holds several records for some structures; these can differ, active in one and inactive in another.
# Assay: T. gondii ME49Luc in HeLa cells, luciferase assay, 72 h, no IFN-y (AID 1259421)
# Conditions: stronger effect = lower value, concentration not given here
row,Compound,"activity change, negative = inhibition"
1,O=C(O)[C@H](O)[C@@H](O)[C@H](O[C@@H]1O[C@H](CO)[C@H](O)[C@H](O)[C@H]1O)[C@H](O)CO,11.1% (inactive)
2,Cn1c(O)c(C2=c3ccccc3=NC2=O)c2ccccc21,13.5% (inactive)
3,C#C[C@]1(O)CCC2C3CCC4=C(CCC(=O)C4)C3CC[C@@]21C (stereo partly specified),-83.2% (active)
4,CCOC(=O)c1cnc[nH]1,7.3% (inactive)
5,Cc1cc(Cn2cnc3c2C[C@@H](C(=O)O)N(C(=O)C(c2ccccc2)c2ccccc2)C3)ccc1N(C)C,25.4% (inactive)
6,CC(C)[C@H](NS(=O)(=O)c1ccc(-c2ccc(Br)cc2)cc1)C(=O)O,4.75% (inactive)
7,CN(Cc1ccccc1)C(=O)C(Cc1ccc2ccccc2c1)NC(=O)C1CCCN1C(=O)Nc1ccccc1[N+](=O)[O-] (stereo unspecified),0.794% (inactive)
8,CC(C)c1cc(-c2n[nH]c(=O)n2-c2ccc3c(ccn3C)c2)c(O)cc1O,-82.8% (active)
9,Nc1nc(Cl)nc2c1ncn2[C@H]1C[C@H](O)[C@@H](CO)O1,-37.2% (inactive)
10,COc1ccc(-c2cc(=O)c3c(O)c(OC)c(O)cc3o2)cc1OC,48.9% (inactive)
11,O=c1c2cc(O)c(O)cc2oc2cc(O)c(C3O[C@H](CO)[C@H](O)[C@@H](O)[C@H]3O)c(O)c12 (stereo partly specified),3.15% (inactive)
12,OCCN1CCN(CCCN2c3ccccc3Sc3ccc(Cl)cc32)CC1,-81% (active)
13,CN1c2cc(O)c(N=NC(N)=O)cc2CC1S(=O)(=O)O (stereo unspecified),-1.43% (inactive)
14,CN(C)Cc1ccc(-c2nc3cccc4c3n2CCNC4=O)cc1,4.67% (inactive)
15,CC(C)[N+]1(C)C2CCC1CC(OC(=O)C(CO)c1ccccc1)C2 (stereo unspecified),0.0846% (inactive)
16,COC(=O)C[C@H]1C(C)(C)[C@@H](OC(C)=O)[C@@H]2CC3=C4CC(=O)O[C@@H](c5ccoc5)[C@]4(C)CCC3[C@@]1(C)C2=O (stereo partly specified),13.2% (inactive)
17,COc1cc2oc3cc(OC)c(OC)c(CC=C(C)C)c3c(=O)c2c(O)c1CC=C(C)C,7.82% (inactive)
18,O=Nc1c(-c2c(O)[nH]c3ccccc23)[nH]c2ccccc12,-74.5% (active)

row,Compound,"activity change, negative = inhibition"
1,COc1cc2ncnc(Nc3ccc(Oc4ccccc4)cc3)c2cc1OC,2.86% (inactive)
2,CCN(CCO)CCCOc1ccc2c(Nc3cc(CC(=O)Nc4cccc(F)c4)[nH]n3)ncnc2c1,18.9% (inactive)
3,CN1CCN(c2ccc3nc(-c4c(N)c5c(F)cccc5[nH]c4=O)[nH]c3c2)CC1,-36.1% (inactive) and -79.7% (active)
4,C[C@@H]1CC[C@@]2(OC1)O[C@H]1C[C@H]3[C@@H]4CC=C5C[C@@H](O)CC[C@]5(C)[C@H]4CC[C@]3(C)[C@H]1[C@@H]2C,6.17% (inactive)
5,CC(=O)N[C@H]1[C@H]([C@H](O)[C@H](O)CO)OC(C(=O)O)=C[C@@H]1N=C(N)N,10.9% (inactive)
6,NS(=O)(=O)c1cc2c(cc1Cl)NC=NS2(=O)=O,-6.64% (inactive) and 2.69% (inactive)
7,C[C@@H]1CC[C@]2(C(=O)O)CC[C@]3(C)C(=CCC4[C@@]5(C)CC[C@H](O)C(C)(C)C5CC[C@]43C)C2[C@H]1C (stereo partly specified),8.22% (inactive)
8,CC(=O)O[C@]1(C(C)=O)CCC2C3C=C(C)C4=CC(=O)CCC4(C)C3CCC21C (stereo partly specified),4.78% (inactive) and -4.91% (inactive)
9,NC(=O)C1CCCN1C(=O)C(Cc1cnc[nH]1)NC(=O)C1CCC(=O)N1 (stereo unspecified),2.14% (inactive)
10,O=C(OC1C(OC(=O)c2cccnc2)C(OC(=O)c2cccnc2)C(OC(=O)c2cccnc2)C(OC(=O)c2cccnc2)C1OC(=O)c1cccnc1)c1cccnc1 (stereo unspecified),-4.81% (inactive) and 13.2% (inactive)
11,COc1ccc2c(c1)OCC(Cc1ccc(OC)c(O)c1)C2=O (stereo unspecified),-61% (inactive)
12,CCC(C)(C)C(=O)O,9.3% (inactive)
13,Cn1cc(C2=C(c3ccc(Cl)cc3Cl)C(=O)NC2=O)c2ccccc21,-12.4% (inactive) and -8.86% (inactive)
14,Cc1[nH]c2ccccc2c1CCNC(=O)c1cccs1,9.58% (inactive)
15,O=C1c2ccccc2S(=O)(=O)N1CCCN1CCN(c2ncccn2)CC1,6.33% (inactive)
16,CC[C@@]1(O)C(=O)OCc2c1cc1n(c2=O)Cc2cc3c([N+](=O)[O-])cccc3nc2-1,-85.8% (active)
17,CC(=O)OC[C@H]1O[C@@H](n2ccc(=O)[nH]c2=O)[C@H](OC(C)=O)[C@@H]1OC(C)=O,8.3% (inactive)
18,CC(C)C(=O)OC[C@H]1O[C@@H](n2ccc(N)nc2=O)[C@](C)(F)[C@@H]1OC(=O)C(C)C,23.1% (inactive)
